# Shown are actives, neighbours in structure and some others; about 2.8% of the full set was active somewhere.
# CF NFkB inh: inhibitors of cystic fibrosis induced NF-kB; 360,000 compounds, 0.86% hits; KKLEB NF-kB-GFP reporter, PAF-induced, GFP fluorescence overnight; AID 588850; inhibition, % at 5 µM;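 active = at least 50% inhibition at 5 µM, scaled per plate between neutral and stimulator controls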;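 note: PAF is a Pseudomonas aeruginosa culture filtrate used as stimulus; plate controls were PAF-stimulated DMSO wells for no effect and unstimulated DMSO wells for full effect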
# HIF-2a block: HIF-2a inhibition; 786-0 RCC cells HIF-2a reporter, luciferase luminescence, overnight; inhibition, % at 18.8 µM; 360,000 compounds, 0.72% hits; AID 624352;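 active = inhibition of the luminescence signal of 40% or more relative to plate controls, in a single-dose primary screen at 18.75 µM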
# KKLEB cytotox: CF airway cell cytotoxicity counter-screen; 360,000 compounds, 0.36% hits; activity change (cytotoxicity), % at 5 µM; KKLEB CF airway cells viability, ATPlite luminescence, overnight; active compounds read low; cells stimulated with P. aeruginosa culture filtrate; AID 602141;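 active = corrected activity change at or below -50% at 5 µM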
# B2AR ag: human beta-2 adrenergic receptor agonism by FAP; 340,000 compounds, 0.43% hits; P07550; Am2.2-beta2AR cells, FAP receptor internalization, flow cytometry; response, % (concentration not given with the values); AID 504454;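 active = response above a set limit, near 3 SD of response in nonfluorescent compounds, cut at about 42% in these data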
# Target sequence (P07550 whole entry, looked up): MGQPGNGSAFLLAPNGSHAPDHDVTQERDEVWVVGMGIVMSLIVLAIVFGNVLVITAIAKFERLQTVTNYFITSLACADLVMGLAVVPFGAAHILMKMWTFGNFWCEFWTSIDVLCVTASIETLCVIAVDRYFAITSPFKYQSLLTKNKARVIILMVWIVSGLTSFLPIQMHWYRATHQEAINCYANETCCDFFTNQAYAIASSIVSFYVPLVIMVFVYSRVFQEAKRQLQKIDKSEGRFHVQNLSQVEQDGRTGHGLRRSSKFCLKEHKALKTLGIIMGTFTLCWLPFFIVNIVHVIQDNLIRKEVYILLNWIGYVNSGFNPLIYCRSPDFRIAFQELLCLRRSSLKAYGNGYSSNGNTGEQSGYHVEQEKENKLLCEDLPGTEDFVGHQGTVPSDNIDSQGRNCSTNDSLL
# Peg3 prom inh: inhibitors of Peg3 promoter; HeLa PEG-Prom luciferase reporter, luminescence, overnight; inhibition, % at 20 µM; 360,000 compounds, 1.7% hits; AID 588405;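 active = inhibition of at least 50% at 20 µM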
# MITF TRPM1 inh: inhibitors of MITF-driven TRPM1 promoter in melanoma cells | AID 488899 | SK-MEL-5 TRPM1 promoter luciferase, 24 h | inhibition, % at 12.5 µM | 330,000 compounds, 0.83% hits;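 active = mean inhibition across replicates of 60% or more, whatever share of single replicates reaches that level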
# * hit, by the source's call; nt = not tested or not shown.
SMILES,CF NFkB inh,HIF-2a block,KKLEB cytotox,B2AR ag,Peg3 prom inh,MITF TRPM1 inh
Cc1ccc(/C=C2\C(=O)NC(=S)N(c3ccccc3F)C2=O)s1,84*,95*,-13,71*,108*,nt
CC(=O)OC1CC(OC2C(O)CC(OC3C(O)CC(OC4CCC5(C)C(CCC6C5CCC5(C)C(C7=CC(=O)OC7)CCC65O)C4)OC3C)OC2C)OC(C)C1OC1OC(CO)C(O)C(O)C1O (configuration not stated),82*,82*,-58*,7,107*,80*
CC(C)Cc1[nH]c(=O)c(C#N)c2c1CCC2,-4,19,2,4,1,-9
CC(C)N1C(=O)/C(=C/C=C/c2ccco2)C(=O)N(Cc2ccco2)C1=O,-25,53*,10,19,32,71*
COc1cc2c(cc1OC)C13CCN4CC5CCOC6CC(=O)N2C1C6C5CC43 (configuration not stated),5,14,-19,1,13,-1
S=C=Nc1cccc(C2(N3CCCCC3)CCCCC2)c1,4,-15,-5,24,64*,75*
CSc1nnc(C2CCNCC2)n1C,-1,5,11,3,6,-7
CCOc1cccc(CNCCc2c(C)[nH]c3ccc(OC(F)(F)F)cc23)c1O,24,6,-29,36,107*,98*
CC12CC[C@H]3[C@@H](CCC4(O)C[C@H](O)CCC34/C=N/NC(=O)c3ccc(O)cc3)C1(O)CCC2C1=CC(=O)OC1 (some centres not stated),5,12,4,-1,0,-12
CN(C)c1ccc(C(=O)N/N=C/C23CC[C@@H](O)CC2(O)CC[C@@H]2[C@@H]3CCC3(C)C(C4=CC(=O)OC4)CCC23O)cc1 (some centres not stated),21,21,-52*,4,105*,75*
C[N+]12CCC(CC1)C(C#N)(N1CCOCC1)C2 (configuration not stated),16,14,6,-6,12,1
COc1ccc2nc(-c3ccc(CN4CCC(n5c(=O)[nH]c6ccccc65)CC4)cc3)c(-c3ccccc3)nc2c1,nt,-66,nt,nt,nt,nt
COc1ccc(C)cc1NC1=NC(C)(C)CS1,-11,13,8,1,13,3
COC1=C(C)C(=O)C2=C(C1=O)C(CO)N1C(C#N)C3CC4C(C1C2N1CCOC41)N3C (configuration not stated),88*,30,-23,-1,95*,76*
Cc1cccc(C(O)(C(=O)O)c2ccccc2)c1 (configuration not stated),15,0,-13,4,100*,2
O=C(O)C1CC2(Cl)C(Cl)=C(Cl)C1(Cl)C2(Cl)Cl (configuration not stated),-13,6,14,7,1,15
C=CCN1C(=O)NC(=O)/C(=C\c2ccc(-c3ccccc3[N+](=O)[O-])o2)C1=O,5,34,1,6,20,33
S=C1NCCN1,-12,2,23,-13,-19,10
O=P(NS(=O)(=O)c1ccc(Br)cc1)(Oc1ccccc1)Oc1ccccc1,-8,13,4,-1,17,8
Cc1nn(Cc2ccccc2Cl)c(Cl)c1C(=O)O,21,8,0,4,6,4
COc1ccc(-n2nnnc2C(c2ccccc2OC(F)(F)F)N2CCC3(CC2)C(=O)NCN3c2ccccc2)cc1 (configuration not stated),5,-13,-3,nt,57*,nt
OC(Cn1c2ccccc2c2ccccc21)C[n+]1cccc2ccccc21 (configuration not stated),11,14,-14,19,59*,-21
O=C1NC(=O)N(c2cccc(Cl)c2)C(=O)/C1=C\c1ccc(Sc2nc3ccccc3[nH]2)o1,-18,16,12,4,7,12
CCN(CC)S(=O)(=O)c1ccc(NN=C(C#N)C#N)cc1,67*,3,5,22,6,-6
COc1cc(C(=O)Nc2ccc(Br)cc2C(=O)c2ccccc2Cl)cc(OC)c1OC,24,23,-50*,-6,-12,6
SMILES,CF NFkB inh,HIF-2a block,KKLEB cytotox,B2AR ag,Peg3 prom inh,MITF TRPM1 inh
Cc1[nH]nc2ccc(-c3cncc(OC[C@@H](N)Cc4c[nH]c5ccccc45)c3)cc12,85*,75*,-87*,39,100*,91*
Cc1cc(=O)oc2cc(OCC(=O)N3C[C@H]4C[C@@H](C3)c3cccc(=O)n3C4)ccc12,-13,2,0,-2,-12,nt
CC12CC[C@H]3[C@@H](CCC4(O)C[C@H](O)CCC34/C=N/NC(=O)c3ccccc3O)C1(O)CCC2C1=CC(=O)OC1 (some centres not stated),-13,10,18,-1,81*,6
CC(=O)OC1C(=O)OCC23CCC4(C)OC4C2OC2CC(OC(=O)C=CC=CC(=O)OCCC1C)C3(C)C21CO1 (configuration not stated),93*,72*,-55*,8,100*,83*
CCN(CC)c1ccc(/C=C/[N+](=O)[O-])cc1,-11,-3,-14,63*,7,16
CC(=O)NCC1=C(c2cccc3ccccc23)C[C@@H]2CC[C@H]1N2Cc1ccco1,8,7,-7,nt,14,nt
CC(O)C1C=CC=CC(=O)OC2CC3OC4C5OC5(C)CCC4(COC(=O)C4OC4(C)C(O)CO1)C2(C)C31CO1 (configuration not stated),83*,66*,-22,4,97*,70*
COc1ccc(C(=O)N/N=C/C23CC[C@@H](O)CC2(O)CC[C@@H]2[C@@H]3CCC3(C)C(C4=CC(=O)OC4)CCC23O)cc1 (some centres not stated),-16,13,23,-68,66*,41
CC(=O)c1c(O)n(-c2cccc(Cl)c2)c(=O)[nH]c1=O (tested in a mixture with another compound),-6,9,10,2,11,3
CC(C)NC1C2CCC(CC2)C1(O)c1ccc(Cl)c(Cl)c1 (configuration not stated),-13,4,-4,nt,4,nt
Cc1[nH]c2ccc(OC(F)(F)F)cc2c1CCNCc1ccc(Cl)cc1,15,17,-13,24,111*,-5
O=C(O)C(Cl)(Cl)Cl,-1,-6,-4,nt,-8,nt
COc1ccc(CN2C(=O)NC(=O)/C(=C\c3ccco3)C2=O)cc1,23,42*,-13,26,29,13
O=C1NC(=O)N(Cc2ccccc2)C(=O)/C1=C/C=C/c1ccco1,87*,38,2,76*,13,88*
Cc1ccc(/C=C2\C(=O)NC(=S)N(c3ccc(F)cc3)C2=O)s1,-45,-86,-1,39,107*,59
O=C(Cc1c(Cl)cccc1Cl)N1CCN(Cc2ccccc2)CC1,6,3,0,8,8,-2
